Results published in PMC5540273 (PLoS ONE, 2017).

System: T1, LOK
T1 construct: gene STK10
Conditions: concentration: 1 μM, replicates: in singlicate; n = 1
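Note: KINOMEscan kinase panel screen.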

Question: `CCc1nc(-c2cccc(C)c2)c(-c2ccnc(NCc3ccccc3)c2)s1` was tested. Which “%Inh” value did it give?
Answer: 19%

Question: For `O=c1cc(N2CCOCC2)nc2n(Cc3cccc4ccccc34)ccn12` [GSK2333389], which “%Inh” value is on record?
Answer: 0%

Question: For `CN1c2ccc(NCc3ccc(F)cc3)cc2-c2c(cnn2C)S1(=O)=O`, which “%Inh” value is on record?
Answer: 0%

Question: `Cc1ccc(NC(=O)c2ccnc(N3CCN(C)CC3)c2)cc1-c1ccc(C(=O)NCC2CC2)cc1` [GW775604] was tested. Which “%Inh” value did it give?
Answer: 9%

Question: How did the “%Inh” value turn out when `Cc1ccc(C(=O)NCC(N)=O)cc1-n1c(C)cc(OCc2ccc(F)cc2F)c(Br)c1=O` was run?
Answer: 26%

Question: Which “%Inh” value does the source give for `COCCNC(=O)c1ccc(-c2cc(C(=O)NC3CC3)cc(F)c2C)cc1` [GW868318] here?
Answer: 20%

Question: `COc1ccc(Nc2ncc(C#N)c(Nc3ccccc3C(N)=O)n2)cc1N1CCN(C)CC1.Cl` [GSK1558669] was tested. Which “%Inh” value did it give?
Answer: 99%

Question: For `COc1ccc(S(=O)(=O)NC2CCN(c3cc(C)nc(Nc4cccc(C#N)c4)n3)CC2)cc1.O=C(O)C(F)(F)F` [GSK1653539], which “%Inh” value is on record?
Answer: 0%

Question: How did the “%Inh” value turn out when `COc1ccc(Nc2nccc(N3CCC(NC(=O)Nc4cc(C)ccc4C)C3)n2)cc1` (stereo not shown) [GSK1379741] was run?
Answer: 0%

Question: For `CC(C)(C)n1cnc2c(N)ncnc21` [SKF-97359], which “%Inh” value is on record?
Answer: 0%

Question: Which “%Inh” value does the source give for `COc1cc2ncn(-c3cc(OCc4sccc4Cl)c(C(N)=O)s3)c2cc1OC` [GSK448459] here?
Answer: 99.1%

Question: For `COC(=O)Nc1nc2cc(Oc3ccc(NC(=O)Nc4cc(F)ccc4F)cc3)ccc2[nH]1.Cl` [GW701424], which “%Inh” value is on record?
Answer: 98.4%

Question: Which “%Inh” value does the source give for `Cc1c2ccc(N(C)c3ccnc(Nc4cccc(S(N)(=O)=O)c4)n3)cc2nn1Cc1ccccc1.Cl.Cl` [GW787226] here?
Answer: 98.4%

Question: How did the “%Inh” value turn out when `O=C(NCCNc1ccnc(Nc2ccc(F)cc2)n1)c1cc2ccccc2s1` [GSK1379874] was run?
Answer: 0%

Question: With `CCn1cnc2c(N)ncnc21` [GW345098] as the compound, how does the “%Inh” value read?
Answer: 25%

Question: How did the “%Inh” value turn out when `O=C1Cc2cc(Nc3nc(NCc4cccc(S(=O)(=O)C(F)(F)F)c4)ncc3C(F)(F)F)ccc2N1` was run?
Answer: 1%

Question: For `Cl.Oc1cccc(Nc2ccnc3cc(-c4ccncc4)ccc23)c1` [GW494601], which “%Inh” value is on record?
Answer: 31%

Question: Which “%Inh” value does the source give for `Cn1cc(-c2ccc3c(c2)CCN3C(=O)Cc2ccccc2Cl)c2c(N)ncnc21` [GSK2608885] here?
Answer: 99.8%

Question: Which “%Inh” value does the source give for `NS(=O)(=O)CCc1cccc(Nc2nccc(-c3c(-c4cccc(NC(=O)c5c(F)cccc5F)c4)nn4ccccc34)n2)c1` [GSK336735] here?
Answer: 99.4%

Question: For `O=c1cc(N2CCOCC2)nc2n(Cc3cccc(Cl)c3Cl)c(C3CC3)nn12` [GSK2358994], which “%Inh” value is on record?
Answer: 0%

Question: How did the “%Inh” value turn out when `COc1ccc(COc2cc(-n3cnc4ccccc43)sc2C(N)=O)cc1` [GSK1024304] was run?
Answer: 0%

Question: `c1ccc(-c2n[nH]cc2-c2ccnc3ccccc23)nc1` [GW271431] was tested. Which “%Inh” value did it give?
Answer: 0%

Question: How did the “%Inh” value turn out when `CN(C1=C(c2ccccc2)C(=O)NC1=O)c1ccccc1` [SB-334860] was run?
Answer: 1%

Question: `COc1ccc(CNC(=O)NC2CCN(c3ccnc(Nc4ccc(OC)cc4)n3)C2)cc1` (stereo not shown) [GSK1379727] was tested. Which “%Inh” value did it give?
Answer: 0%

Question: Which “%Inh” value does the source give for `COc1cc2c(cc1OC[C@@H](O)CO)ncc1c3ccc(C#N)cc3[nH]c21` here?
Answer: 20%

Question: Which “%Inh” value does the source give for `c1ccc(-c2cc(-c3c[nH]nc3-c3ccccn3)ccn2)cc1` [GW576604] here?
Answer: 0%

Question: `Cc1cccc(-c2nc(-c3ccc(S(C)(=O)=O)cc3)sc2-c2ccncc2)c1` was tested. Which “%Inh” value did it give?
Answer: 0%

Question: `Cc1cccc(Cn2ccn3c(=O)cc(N4CCOCC4)nc23)c1` [GSK2297542] was tested. Which “%Inh” value did it give?
Answer: 0%

Question: Which “%Inh” value does the source give for `Fc1ccc(-c2nn3c(OCC(F)(F)F)cccc3c2-c2ccncc2)cc1` [GW514784] here?
Answer: 0%

Question: `N#Cc1c(N2CCOCC2)sc(-c2ccn[nH]2)c1-c1ccc(Cl)cc1` was tested. Which “%Inh” value did it give?
Answer: 5%

Question: Which “%Inh” value does the source give for `COc1cc2c(cc1OCCN1CCN(C)CC1)ncc1c3ccc(C#N)cc3[nH]c21` here?
Answer: 33%

Question: How did the “%Inh” value turn out when `CC(=O)Nc1ccc(COc2ccc(Nc3ccnc4cc(-c5ccccn5)ccc34)cc2)cc1.Cl` [GW440148] was run?
Answer: 7%

Question: `[2H]C([2H])(c1cccc(C(F)(F)F)c1C)n1ccn2c(=O)nc(N3CCOCC3)cc12` [GSK2336394] was tested. Which “%Inh” value did it give?
Answer: 0%

Question: For `COc1ccc(Nc2nccc(N3CCC(NC(=O)Nc4cccc(C(C)=O)c4)C3)n2)cc1` (stereo not shown) [GSK1379731], which “%Inh” value is on record?
Answer: 0%
